Where two headings read alike, the source gives them in different places.
Experiments:
AAK1 = conditions: n = 1
ABL1-nonphosphorylated = conditions: concentration: 1 μM,replicates: in singlicate; n = 1
ABL1-phosphorylated = conditions: concentration: 1 μM,replicates: in singlicate; n = 1
ABL2 = conditions: concentration: 1 μM,replicates: in singlicate; n = 1
ACVR1B = conditions: concentration: 1 μM,replicates: in singlicate; n = 1
ACVR1 = conditions: concentration: 1 μM,replicates: in singlicate; n = 1
ACVR2A = conditions: concentration: 1 μM,replicates: in singlicate; n = 1
ACVR2B = conditions: concentration: 1 μM,replicates: in singlicate; n = 1
ACVRL1 = conditions: concentration: 1 μM,replicates: in singlicate; n = 1
ADCK3 = system: T1, ADCK3; conditions: concentration: 1 μM,replicates: in singlicate; n = 1
T1 construct: gene CABC1

[1] = concentration: 1 μM,replicates: in singlicate
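Also: KINOMEscan kinase panel screen.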

Row | Compound | %Inh (AAK1; [1]) | %Inh (ABL1-nonphosphorylated) | %Inh (ABL1-phosphorylated) | %Inh (ABL2) | %Inh (ACVR1B) | %Inh (ACVR1) | %Inh (ACVR2A) | %Inh (ACVR2B) | %Inh (ACVRL1) | %Inh (ADCK3) | %Inh (AAK1; 1 µM)
1 | COc1cc(Nc2nccc(N3CCC(NC(=O)c4cccc(C#N)c4)C3)n2)cc(OC)c1OC (centres unmarked) [GSK1379751] | 75% | 0% | 0% | 3% | 0% | 98.8% | 0% | 0% | 0% | 4% | –
2 | CC(=O)c1c(-c2ccncc2)[nH]c(-c2ccncc2)c1C [GW493036] | 14% | 0% | 0% | 7% | 0% | 7% | 0% | 17% | 0% | 4% | –
3 | COc1cc2nccc(Nc3ccc(Oc4ccccc4)cc3)c2cc1OC.Cl [GI261656] | 6% | 89% | 14% | 16% | 0% | 0% | 0% | 0% | 0% | 5% | –
4 | O=c1[nH]cc(-c2ccc(O)cc2)c2sc(-c3ccncc3)cc12 [GSK1033723] | 26% | 0% | 0% | 0% | 0% | 0% | 0% | 0% | 0% | 34% | –
5 | CC(C)c1nc(-c2cccc(NS(=O)(=O)c3ccccc3)c2)c(-c2ccnc(Nc3ccc4c(c3)CN(C)CC4)n2)s1 [GSK1649598] | 25% | 99.8% | 97.3% | 98.7% | 93.5% | 99% | 24% | 94.5% | 80% | 100% | –
6 | Cn1cc(-c2cccc3c(N)c(C(N)=O)nnc23)cn1 | 36% | 24% | 0% | 9% | 28% | 63% | 27% | 29% | 3% | 15% | –
7 | OCCn1cc(-c2cnc3nnn(Cc4ccc5ncccc5c4)c3n2)cn1 | 0% | 32% | 0% | 0% | 51% | 0% | 0% | 0% | 0% | 0% | –
8 | c1ccc(Oc2ccc(Nc3ccnc4ccc(-c5ccccn5)cc34)cc2)cc1 [GW407034] | 13% | 0% | 0% | 17% | 0% | 5% | 6% | 13% | 0% | 12% | –
9 | C[C@@H]1CNc2c(sc3ccc4nc(-c5ccc(O)cc5)ccc4c23)C(=O)N1 | 29% | 48% | 10% | 3% | 22% | 11% | 8% | 52% | 45% | 0% | –
10 | Cc1ccc(CC(=O)N2CCc3cc(-c4cn(C)c5ncnc(N)c45)ccc32)cc1 [GSK2634758] | 33% | 42% | 5% | 24% | 20% | 0% | 0% | 0% | 0% | 6% | –
11 | Cc1ccc2c(-c3ccnc(Nc4ccc(C(F)(F)F)cc4)n3)cnn2n1 [GW819776] | 12% | 36% | 28% | 1% | 11% | 0% | 0% | 0% | 0% | 5% | –
12 | NC(=O)c1ccc(-c2cc3ncnc(SCC(=O)O)c3s2)cc1 | 4% | 57% | 20% | 0% | 0% | 0% | 8% | 17% | 0% | 25% | –
13 | C[C@@H]1CNc2c(sc3ccc4nc(-c5ccncc5)ccc4c23)C(=O)N1 | 49% | 38% | 11% | 0% | 0% | 0% | 1% | 30% | 10% | 0% | –
14 | C[C@@H](Oc1cc(-n2cnc3ccc(-c4ccncc4)cc32)sc1C(N)=O)c1ccccc1Cl [GSK483724] | 60% | 0% | 0% | 21% | 0% | 32% | 0% | 0% | 0% | 52% | –
15 | Cc1ccc(Nc2ccnc(Nc3ccc4c(c3)CS(=O)(=O)C4)n2)cc1O.Cl [GW579362] | 80% | 99.3% | 99.8% | 99.3% | 84% | 99.5% | 72% | 95.6% | 85% | 8% | –
16 | CN(c1ccccc1CNc1nc(Nc2ccc3c(c2)CC(=O)N3)ncc1C(F)(F)F)S(C)(=O)=O | 10% | 25% | 7% | 5% | 28% | 0% | 0% | 0% | 0% | 0% | –
17 | Cc1cccc2c(-c3ccncc3)c(-c3ccc(F)cc3)nn12.Cl [GW461487] | 14% | 0% | 0% | 5% | 18% | 9% | 0% | 11% | 0% | 18% | –
18 | C[C@@H](Oc1cc(-n2cnc3cc(-c4ccncc4)ccc32)sc1C(N)=O)c1ccccc1Cl [GSK479719] | 61% | 0% | 25% | 22% | 0% | 10% | 0% | 0% | 0% | 12% | –
19 | O=C(NOCC1CC1)c1cc(Br)c(F)c(F)c1Nc1ccc(I)cc1Cl | 0% | 52% | 0% | 0% | 0% | 0% | 2% | 0% | 0% | 7% | –

Row | Compound | %Inh (AAK1; [1]) | %Inh (ABL1-nonphosphorylated) | %Inh (ABL1-phosphorylated) | %Inh (ABL2) | %Inh (ACVR1B) | %Inh (ACVR1) | %Inh (ACVR2A) | %Inh (ACVR2B) | %Inh (ACVRL1) | %Inh (ADCK3) | %Inh (AAK1; 1 µM)
20 | CS(=O)(=O)Nc1ccc(-c2ccnc3[nH]ccc23)cc1 [GSK993273] | 79% | 0% | 1% | 16% | 0% | 3% | 0% | 0% | 0% | 12% | –
21 | Cn1ccc2ncnc(Oc3ccc(NC(=O)Nc4ccnc(C(F)(F)F)c4)c(Cl)c3)c21 | 18% | 68% | 10% | 5% | 0% | 11% | 4% | 13% | 63% | 0% | –
22 | FC(F)(F)c1cc(Br)cc(Nc2nccc(-c3cnn4ncccc34)n2)c1 [GW810578] | 32% | 0% | 0% | 0% | 6% | 15% | 13% | 2% | 25% | 10% | –
23 | O=C(Nc1cccc(Oc2ccc3nccn3n2)c1)Nc1cccc(C(F)(F)F)c1 | 0% | 98.2% | 15% | 71% | 0% | 0% | 22% | 9% | 0% | 0% | –
24 | CN(c1ccc2c(c1)nc(NCc1ccc(F)cc1)n2C)c1ccnc(Nc2ccc(CS(C)(=O)=O)cc2)n1.Cl [GW813244] | 30% | 97.2% | 79% | 75% | 3% | 17% | 0% | 0% | 0% | 0% | –
25 | Cn1ccc2ncnc(Oc3ccc(NC(=O)Nc4cccc(C(F)(F)F)c4)c(Cl)c3)c21 | 0% | 88% | 19% | 21% | 1% | 0% | 0% | 47% | 0% | 5% | –
26 | CCn1c(-c2nonc2N)nc2cncc(Br)c21 [SB-738004] | 67% | 0% | 0% | 0% | 30% | 0% | 0% | 9% | 0% | 25% | –
27 | Cn1ccc2ncnc(Oc3ccc(NC(=O)Nc4cc(C(C)(C)C)on4)c(Cl)c3)c21 | 18% | 94.8% | 51% | 46% | 15% | 0% | 12% | 12% | 0% | 0% | –
28 | CC(C(=O)NC1CCN(c2ccnc(Nc3ccc(F)cc3)n2)C1)c1ccc(Cl)cc1 (centres unmarked) [GSK1379713] | 14% | 0% | 0% | 9% | 0% | 0% | 0% | 0% | 0% | 0% | –
29 | CN1CCN(CCCNc2nccc(-c3c(-c4ccc(F)cc4)nn4cc(C(N)=O)ccc34)n2)CC1 [GW622475] | 33% | 10% | 0% | 17% | 94.9% | 90.6% | 19% | 45% | 77% | 96.7% | –
30 | O=C(Nc1n[nH]c2cc(-c3ccco3)ccc12)C1CC1 [SB-737447] | 100% | 37% | 28% | 0% | 5% | 0% | 9% | 0% | 0% | 8% | –
31 | COc1ccc(Nc2nccc(N3CCC(NC(=O)c4cccc(C#N)c4)C3)n2)cc1 (centres unmarked) [GSK1379730] | 0% | 0% | 0% | 9% | 4% | 24% | 0% | 0% | 0% | 0% | –
32 | CCCC(=O)Nc1n[nH]c2ncccc12 [SB-601436] | 0% | 24% | 0% | 0% | 0% | 5% | 0% | 0% | 0% | 0% | –
33 | O=C(NCC1CC1)c1ccc(-c2cc(C(=O)NC3CC3)ccc2F)cc1 [GW810445] | 0% | 0% | 10% | 3% | 0% | 0% | 0% | 6% | 0% | 0% | –
34 | CS(=O)(=O)c1cccc(CNc2nc(Nc3ccc4c(c3)[C@@H]3C[C@@H]4CNC3=O)ncc2C(F)(F)F)c1 | 92.6% | 97.9% | 93.2% | 66% | 0% | 0% | 0% | 0% | 0% | 0% | –
35 | CCN1CCN(CCCC(=O)Nc2n[nH]c3nc(-c4ccc(O)cc4)c(Br)cc23)CC1 [SB-731579] | 0% | 64% | 31% | 100% | 0% | 78% | 0% | 2% | 63% | 0% | –
36 | O=C(Nc1ccccc1)c1cccc(Oc2ccc3nccn3n2)c1 | 1% | 12% | 0% | 3% | 5% | 6% | 0% | 5% | 2% | 19% | –
37 | Cc1cccc(-c2nc(Nc3ccncc3)c3sccc3n2)n1 [GW869641] | 25% | 0% | 16% | 0% | 96.5% | 0% | 42% | 41% | 14% | 0% | –
38 | Cl.Cl.NC[C@H](CC1CCCCC1)NC(=O)c1ccc(-c2ccnc3[nH]ccc23)s1 [GSK1581428] | – | – | – | – | – | – | – | – | – | – | 75%

— publication PMC5540273 (PLoS ONE, 2017)
